Records with an inconclusive call do not appear. Active and inactive are the calls of the source. The call rests on the fitted dose curve; in most records, active means well fitted inhibition curve with a large enough effect; inconclusive means small, poorly fitted or top-dose-only effect; inactive means flat fitted curve, though single readings scatter.

Our source for the z-score and activity, negative = inhibition values is PubChem BioAssay (NCATS).

One test is described as follows: qHTS for identification of novel therapeutic agents for treatment of microphthalmiaassociated transcription factor (MiT) renal cell carcinoma (RCC) (AID 1963991). The note with it: TFE3-RCC viability, CellTiter-Glo, 48 h; measured here: UOK145 Z-AUC; stronger effect = lower value. In outline: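 Curves over 11 concentrations were fitted to CellTiter-Glo luminescence, scaled between empty wells (0%) and DMSO (100%) viability. Cells were UOK109, UOK124 and UOK145 TFE3-fusion RCC lines at 500/well, exposed 48 hours at 37 C.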
Background: In qHTS, concentration-response curves come from the screen itself.
Turning to `COc1cccc(OC)c1-c1cc(C(=O)NC2(C(=O)O)C3CC4CC(C3)CC2C4)nn1-c1ccnc2cc(Cl)ccc12` (centres undefined), the z-score turned out to be 0.707.
In turn, `Cc1ccc(S(=O)(=O)OCC(=O)Nc2ccc(C(=O)O)c(O)c2)cc1` returned a z-score of -0.321.
The compound `CNC1[C@H](O)C(O[C@@H]2C(O)C(O[C@H]3O[C@H]([C@@H](C)NC)CC[C@H]3N)[C@@H](N)C[C@H]2N)OC[C@]1(C)O` (some centres undefined) came in with a z-score of 0.886.
`COc1cc(C=CC(=O)O)ccc1O` returned a z-score of 0.103.
Compound `CO[C@H]1/C=C\O[C@@]2(C)Oc3c(C)c(O)c4c(O)c(c5c(nc6cc(C)ccn65)c4c3C2=O)NC(=O)C(C)=CC=C[C@H](C)[C@H](O)[C@@H](C)[C@@H](O)[C@@H](C)[C@H](OC(C)=O)[C@H]1C` registered a z-score of 0.817.
As to `N=C1SC(=Cc2ccc(-c3ccc4c(c3)C(=O)NC4=O)o2)C(=O)N1c1ccc(Br)cc1`, the z-score turned out to be 0.868.
For the compound `C[C@]12C=CC(=O)C=C1CC[C@@H]1[C@@H]2[C@@H](O)C[C@@]2(C)[C@@H]1CC[C@]2(O)C(=O)CO`, the z-score was -1.47.
With `C[C@@H](O)[C@H]1C(=O)N2C(C(=O)OCOC(=O)C(C)(C)C)=C(SC3CN(C4=NCCS4)C3)[C@H](C)[C@H]12`, the z-score stood at 0.788.
On the same count and under the same terms, then `CN(C)c1nc(Cc2ccc(NC(=O)c3ccc(C(F)(F)F)cc3)cc2)nc(N(C)C)c1CC(=O)O`, with 0.741.
The compound `FC(F)(F)c1ccc(C=Cc2nc(COc3ccc(CCCCn4ccnn4)cc3)co2)cc1` had a z-score of -1.58.
The compound `CC[C@H](C)C(=O)O[C@H]1C[C@H](O)C=C2C=C[C@H](C)[C@H](CC[C@@H](O)C[C@@H](O)CC(=O)O)[C@H]21` had a z-score of 0.248.
Same read-out and setting: then `CC1(C)OC2CC3C4CC(F)C5=CC(=O)C=CC5(C)C4C(O)CC3(C)[C@]2(C(=O)CO)O1` (some centres undefined), with -1.73; and `CO[C@H]1/C=C\O[C@@]2(C)Oc3c(C)c(O)c4c(O)c(c(C=NN5CCN(C6CCCC6)CC5)c(O)c4c3C2=O)NC(=O)C(C)=CC=C[C@H](C)[C@H](O)[C@@H](C)[C@@H](O)[C@@H](C)[C@H](OC(C)=O)[C@H]1C`, with -2.93; and `COc1cc2c(cc1OC)[C@@H]1Cc3ccc(OC)c(OC)c3CN1CC2`, with 0.612.
As to `COc1ccc2c(c1)CC[C@H]1[C@@H]2CC[C@]2(C)[C@@H](NCCCCCCN3C(=O)C=CC3=O)CC[C@H]12`, the z-score worked out at 0.661.
Still for that read-out and setting: then `CCCCC[C@H](O)C=C[C@H]1[C@H](O)CC(=O)[C@H]1CCCCCCC(=O)O`, with 1.28; and `CN(CC=CC#CC(C)(C)C)Cc1cccc2ccccc12`, with 2.39.
Take `C[C@@H]1O[C@@H](O[C@H]2CC[C@@]3(C)[C@H](CC[C@@H]4[C@H]3C[C@@H](O)[C@]3(C)[C@@H](C5=CC(=O)OC5)CC[C@]43O)C2)C[C@H](O)[C@@H]1O[C@H]1C[C@H](O)[C@H](O[C@H]2C[C@H](O)[C@@H](O)[C@@H](C)O2)[C@H](C)O1` (stereo in doubt): the z-score is -0.987.
`CCC=CC[C@H]1C(=O)CC[C@@H]1CC(=O)OC` came in with a z-score of 0.356.
For the compound `C#CCN(C)CC1=Cc2ccccc2Oc2ccccc21`, the z-score was -1.17.
Consider `CN[C@@H]1[C@@H](O)[C@@H](O[C@@H]2[C@@H](O)[C@H](O[C@H]3O[C@H](CN)[C@@H](O)[C@H](O)[C@@H]3O)[C@@H](N)C[C@@H]2NC(=O)[C@@H](O)CN)OC[C@]1(C)O`, for which the z-score came out at 0.614.
Same read-out and setting: as for `Cc1ccccc1C(C(=O)NC1CCCCC1)N(C(=O)CNc1ccc(C#N)cc1)c1cccc(F)c1` (centres undefined), the figure is 0.632.
The compound `CC1(C)[C@H]2CC[C@]3(C)[C@@H](C(=O)C=C4[C@@H]5C[C@@](C)(C(=O)O)CC[C@]5(C)CC[C@]43C)[C@@]2(C)CC[C@@H]1O` came in with a z-score of 0.985.
On the same count and under the same terms, as for `C[C@@H]1CCO[C@H]2Cn3cc(C(=O)NCc4ccc(F)cc4F)c(=O)c(O)c3C(=O)N12`, the figure is 1.66; as for `C[C@]12CCC3=C4CCC(=O)C=C4CC[C@@H]3[C@H]1CC[C@@]2(O)CC#N`, -0.023; as for `CC(=O)OCC(=O)[C@@]1(O)CC[C@H]2[C@@H]3CCC4=CC(=O)C=C[C@]4(C)[C@@H]3[C@@H](O)C[C@@]21C`, -2.56.
In turn, `CCNC(=O)CCCC=CC[C@@H]1[C@H](C=CC(O)CCc2ccccc2)[C@@H](O)C[C@@H]1O` (some centres undefined) registered a z-score of 1.41.
Turning to `CC(C)=CCCC(C)=CCCC(C)=CCCC(C)=CCCC(C)=CCCC(C)=CCCC(C)=CCCC(C)=CCCC(C)=CCO`, the z-score turned out to be 1.27.
Same read-out and setting: then `CN[C@H]1[C@@H](O[C@@H]2[C@H](O[C@@H]3[C@@H](O)[C@@H](O)[C@@H](N=C(N)N)[C@@H](O)[C@@H]3N=C(N)N)O[C@H](C)[C@@]2(O)C=O)O[C@@H](CO)[C@@H](O)[C@H]1O`, with 2.73; and `COc1ccc(C=CC(=O)Nc2ccccc2C(=O)O)cc1OC`, with -0.0429.
As for `CC[C@]1(O)C[C@H]2CN(CCC3=c4ccccc4=N[C]3[C@@](C(=O)OC)(c3cc4c(cc3OC)N(C)[C@H]3[C@@](O)(C(N)=O)[C@H](O)[C@]5(CC)C=CCN6CC[C@]43[C@@H]65)C2)C1`, the z-score was -0.904.

A further test can be described thus: qHTS profiling for inhibitors of Plasmodium falciparum proliferation (AID 504749).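 Further: 0% = DMSO vehicle and full inhibition = artemisinin control; nearly all actives have a fitted effect of over 60% in size.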 The following applies: P. falciparum in erythrocytes, SYBR Green DNA, 72 h; at 28.7 µM (top of the series); parasite line A. In outline:
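P. falciparum-infected erythrocytes (0.3% parasitemia, 2.5% hematocrit) incubated with compound 72 h at 37 C, 5% CO2. Parasite DNA detected by SYBR Green after lysis, overnight at room temperature; normalised to 0.29 uM artemisinin and DMSO.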
As for `CN1CC(=O)N2C(Cc3c([nH]c4ccccc34)[C@H]2c2ccc3c(c2)OCO3)C1=O` (some centres undefined), the activity, negative = inhibition was 3.25% (inactive).
The same measure, in the same setting: then `O=C1C(CCC(O)c2ccc(F)cc2)C(c2ccc(O)cc2)N1c1ccc(F)cc1` (centres undefined), with 3.97% (inactive); and `CC(C)CN(C[C@@H](O)[C@H](Cc1ccccc1)NC(=O)O[C@H]1CO[C@H]2OCC[C@H]21)S(=O)(=O)c1ccc(N)cc1`, with 1% (inactive).
